Structures can show the parent of a compound that is named as a salt.
tested on: Saccharomyces cerevisiae; test: fraction of cells in G1 phase (DNA content, flow cytometry); higher = more cells with unreplicated DNA (G1 delay); details: temperature: 30 C; YPD; JTY2953 pdr5 snq2 (sensitized); drug added to: cultures diluted from stationary phase; 6-7 h
Protocol: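 S. cerevisiae cultures in YPD at 30°C were treated with each drug of the Enzo FDA-approved library at 20 µg/ml (final µM given per drug). Cells were fixed after 6–7 h (S1) or 6 h (S2), or after 4.33 h for BY4741 (S3), then stained with SYTOX Green. %G1 is the Dean-Jett-Fox G1 peak area divided by the G1+G2/M peak areas, written as a fraction and averaged over at least two independent experiments. DMSO reference: mean ~0.49; >0.60 is called High G1 and <0.3876 Low G1. Scale: lower means mitotic delay.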

| SMILES | fraction of cells in G1 phase |
| --- | --- |
| COc1ccc(C(=O)N2CCCC2=O)cc1 [Aniracetam] (91.2233 µM) | 0.483 |
| CN(C)C(=O)Oc1cccc([N+](C)(C)C)c1 [Neostigmine Br] (89.5666 µM) | 0.485 |
| Cc1c(N)nc(C(CC(N)=O)NCC(N)C(N)=O)nc1C(=O)NC(C(=O)NC(C)C(O)C(C)C(=O)NC(C(=O)NCCc1nc(-c2nc(C(=O)NCCC[S+](C)C)cs2)cs1)C(C)O)C(O[C@@H]1O[C@@H](CO)[C@@H](O)[C@H](O)[C@@H]1O[C@H]1O[C@H](CO)[C@@H](O)[C@H](OC(N)=O)[C@@H]1O)c1cnc[nH]1 (stereo partly specified) [Bleomycin sulfate] (14.1285 µM) | 0.924 |
| CC(C)C[C@H]1C(=O)N2CCC[C@H]2[C@]2(O)O[C@](NC(=O)[C@@H]3C=C4c5cccc6[nH]c(Br)c(c56)C[C@H]4N(C)C3)(C(C)C)C(=O)N12 [Bromocriptine mesylate] (30.5525 µM) | 0.529 |
| CN1C[C@H](C(=O)N[C@]2(C)O[C@@]3(O)[C@@H]4CCCN4C(=O)[C@H](Cc4ccccc4)N3C2=O)C=C2c3cccc4[nH]cc(c34)C[C@H]21 [Ergotamine D-tartrate] (34.3833 µM) | 0.499 |
| CN(C)C(=O)Oc1cc(OC(=O)N(C)C)cc(C(O)CNC(C)(C)C)c1 (stereo unspecified) [Bambuterol] (54.4293 µM) | 0.518 |

Source: the supplement of paper PMC3342239
